From PubChem BioAssay (NCI)
The panel holds about 79,000 compounds, 15% with a hit somewhere; the sample as a whole holds those more often. Cut-off read from the data, not from the text of the source: active = growth inhibition above about 70%; inactive = the rest.

How the values were obtained:
[1] = NCI Yeast Anticancer Drug Screen. Data for the rad50 strain (AID 155);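 note: 0% = growth of vehicle-only cultures of the same strain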; conditions: S. cerevisiae rad50 strain growth inhibition; at 50.0 µM; active compounds read high
Method in brief: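 Relative growth inhibition (compound vs vehicle) was measured in yeast with a defined repair-gene alteration.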

[2] = NCI Yeast Anticancer Drug Screen. Data for the mec2-1 strain (AID 157); conditions: S. cerevisiae mec2-1 strain, at 50.0 µM, active compounds read high
Method in brief: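 mec2-1 yeast strain, carrying an alteration in DNA damage repair or cell cycle control, was exposed to compounds; growth inhibition was measured relative to vehicle-treated controls.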

[3] = NCI Yeast Anticancer Drug Screen. Data for the sgs1 mgt1 strain (AID 161);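 note: 0% = growth of cultures given vehicle only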; conditions: S. cerevisiae sgs1 mgt1 strain, at 50.0 µM, active compounds read high
Method in brief: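 Percent growth inhibition was derived by comparing compound-exposed mutant yeast with vehicle-exposed cultures. The strain carries alterations in DNA damage repair.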

[4] = NCI Yeast Anticancer Drug Screen. Data for the cln2 rad14 strain (AID 165);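 note: 0% = growth equal to vehicle treated cultures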; conditions: S. cerevisiae cln2 rad14 strain, at 50.0 µM, active compounds read high
Method in brief: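 Yeast carrying cln2 and rad14 alterations (cell cycle control and DNA damage repair) were exposed to compounds. Growth inhibition was measured against vehicle-treated controls.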

[5] = NCI Yeast Anticancer Drug Screen. Data for the bub3 strain (AID 167); conditions: S. cerevisiae bub3 mutant strain, at 50.0 µM, active compounds read high
Method in brief: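 Screening used yeast with an engineered genetic alteration affecting cell cycle control. Compound-exposed cultures were compared with vehicle cultures, and reduced growth was taken as inhibition.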

[6] = NCI Yeast Anticancer Drug Screen. Data for the mlh1 rad18 strain (AID 175); conditions: S. cerevisiae mlh1 rad18 strain growth inhibition; at 50.0 µM; active compounds read high
Method in brief: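 Growth inhibition of the yeast strain was measured after compound exposure and expressed relative to vehicle-treated controls. The strain carries defined defects in DNA damage repair.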

Measured: growth inhibition

O=C(O)CN=CC(O)C(O)C(O)C(O)CO (stereo not given)
inactive: [1] -9.8% | [2] -3.8% | [3] 3.9% | [4] 4.4% | [5] 9.15% | [6] -2.45%

COc1ccc(C(c2cc(OC)c(OC)c(OC)c2)N2C(=O)CCC2C(=O)O)cc1 (stereo not given)
inactive: [1] -21.6% | [2] -13.6% | [3] -16.6% | [4] -11.8% | [5] -4.15% | [6] -8.3%

CCN(C(=N)C#N)c1ccccc1
inactive: [1] 29.8% | [2] 13.2% | [3] 10.1% | [4] 24.4% | [5] 29.9% | [6] 27.1%

C[CH2][Sn]([CH2]C)([O]C(=O)c1ccc(F)cc1)[O][Sn]([CH2]C)([CH2]C)[O]C(=O)c1ccc(F)cc1
inactive: [1] -7.3% | [2] -2.8% | [3] -16.4% | [4] 23.6% | [5] 12.6% | [6] -9.05%

CCc1cccc(C(C)C)c1NC(=O)C(=O)C1C(=O)Nc2ccccc2S1=O (stereo not given)
inactive: [1] -3.95% | [2] -13.6% | [3] -16.9% | [4] -11.2% | [5] 2.4% | [6] -29.1%

O=S(=O)(c1ccccc1)c1ccccn1
inactive: [1] -13.1% | [2] -13.2% | [3] -19.9% | [4] 6.2% | [5] 3.7% | [6] -22.1%

CCOC(=O)C1=C(Nc2ccccc2)OC/C1=N\NC(=O)Cc1ccccc1
inactive: [1] -6.75% | [2] -23.7% | [3] -1.6% | [4] 0.85% | [5] 10.2% | [6] -19.1%

CCN(CC)Cc1ccc([NH-])c([NH-])c1.CCN(CC)Cc1ccc([NH-])c([NH-])c1.[Cl][Pt+2][Cl].[Cl][Pt+2][Cl].[Cl][Pt+2][Cl]
inactive: [1] 27.4% | [2] 36.6% | [3] 35.6% | [4] 25.6% | [5] 29.2% | [6] 48.5%

N#CC(C#N)=CNc1cccc(Cl)c1
inactive: [1] 34% | [2] 9.8% | [3] 29.2% | [4] 9.45% | [5] -1.05% | [6] 18.5%

CNC(=O)Nc1ccc(C(=O)OCC(C)C)cc1
inactive: [1] 6.4% | [2] 8.7% | [3] 12.9% | [4] -34.1% | [5] -22.1% | [6] 7.45%

CCCCCc1[nH]c(=O)[nH]c(=O)c1S(=O)(=O)N1CCCCC1
inactive: [1] 0.15% | [2] 28.4% | [3] 18.7% | [4] 3.4% | [5] 25.9% | [6] 18.2%

NC(N)=NS(=O)(=O)c1ccc(Nc2c3ccccc3nc3c(C(=O)N4CCN(CCO)CC4)cccc23)cc1
inactive: [1] -0.4% | [2] -7.8% | [3] 2.95% | [4] 22.4% | [5] -5% | [6] -11.2%

Cc1cc[n+](-c2nc3c([O-])n(C)c(=O)n(C)c-3n2)cc1
inactive: [1] 0.65% | [2] 10.6% | [3] 6% | [4] -40.2% | [5] 8.95% | [6] 19.4%

CC(Oc1ccc2cc(C(=O)c3ccccc3)c(=O)oc2c1)C(=O)O (stereo not given)
inactive: [1] -4.25% | [2] 3.75% | [3] 19.2% | [4] 32.9% | [5] -0.1% | [6] 44.9%

Cc1ccc(S(=O)(=O)OCCN(CCOS(=O)(=O)c2ccc(C)cc2)c2cccc(Cl)c2)cc1
inactive: [1] 14.1% | [2] 2.35% | [3] 4.65% | [4] 19% | [5] -4.45% | [6] 29.9%

CC(C)(Br)CS(=O)(=O)c1ccccc1
inactive: [1] 38.1% | [2] 5.85% | [3] 29.1% | [4] -20.2% | [5] 14.1% | [6] 29.5%

Cc1ccc(/C=N/n2c(Cc3ccccc3)n[nH]c2=O)cc1
inactive: [1] 16.9% | [2] 5.1% | [3] 3.65% | [4] 11.8% | [5] 4.25% | [6] 25.6%

C=C(C)COC(=O)Nc1cccc(Cl)c1
inactive: [1] 58.9% | [2] -4.15% | [3] 4.7% | [4] 13.4% | [5] 10.2% | [6] 24.9%

CC(=O)NC(CCCN(Cc1ccccc1)C(=O)NCCCl)C(=O)NCc1ccccc1 (stereo not given)
inactive: [1] 13.7% | [2] -25.5% | [3] 4.5% | [4] 5.7% | [5] -33.7% | [6] -18.6%

c1ccc2c(c1)c1c(n2CCOCCN2CCCC2)CCCC1
inactive: [1] 21.6% | [2] 2.6% | [3] 2.45% | [4] 27% | [5] 0% | [6] -55.8%
